Out of some 300,000 compounds screened, about 5,400 (1.8%) were called active. A call without a number means that no potency is given here. Inconclusive results (about 28%) are left out. The sample holds actives, similar compounds and a random draw of the others, so the mix is not that of the screen. Calls follow the shape of the full dose curve; tested in HEK293 cells. Non-standard residues stand in square brackets, D forms with d. Residues, ends and D or L forms follow the SMILES beside them. ξ: configuration not given here. Ac5c = NC1(C(=O)O)CCCC1; ξS = NC(CO)C(=O)O
Assay: qHTS for inhibitors of binding or entry into cells for Marburg Virus
Conditions: Marburg virus pseudotyped entry inhibition, cell reporter; series mostly up to 37.8 µM
Potency is read from the fitted curve at half-maximal effect.

SMILES | Potency
COc1ccc(C(C(=O)NCC2CCCO2)N(C(=O)Cn2nnc3ccccc32)c2ccc(NC(C)=O)cc2)cc1OC (stereo not given) | inactive
O=C(COC(=O)c1ccc(Oc2ccccc2)cc1)Nc1nnc(-c2ccccc2)o1 | inactive
c1ccc2c(c1)[I+]c1ccccc1-2 | 0.282 µM (active)
Cc1ccsc1C(=O)NNC(=O)COc1ccc(Br)cc1 | inactive
COc1ccc(-c2csc3ncnc(N4CCN(S(=O)(=O)c5ccccc5C#N)CC4)c23)cc1 | inactive
O=C1OC(Cc2ccccc2)C(c2ccccc2)C1=O (stereo not given) | inactive
CCOC(=O)C(CO)NC(=O)C1(NC(C)=O)CCCC1 (stereo not given) (Ac-[Ac5c]-[ξS]-OEt) | inactive
O=C(C1C=CC(C(=O)N2CCOCC2)S1)N1CCOCC1 (stereo not given) | inactive
O=C(NNC(=O)C(O)c1ccccc1)NC1CCCCC1 (stereo not given) | inactive
Cc1ccccc1N/N=C/c1ccc(N2CCOCC2)cc1 | inactive
Cc1ccc(S(=O)(=O)NCC(=O)NNC(=O)c2ccc(Br)cc2)cc1C | inactive
C#CC(C)(CC)NC(=O)Cn1nnc(-c2ccc(OCc3c(F)cccc3Cl)cc2)n1 (stereo not given) | inactive
Fc1ccc2[nH]c3c(N4CCSCC4)ncnc3c2c1 | 10 µM (active)
COc1cc2c(cc1OC)CN(C(C)C(=O)Nc1cccc(S(=O)(=O)N3CCOCC3)c1)CC2 (stereo not given) | inactive
Cc1c(Cl)cccc1NC(=S)NCC(O)c1ccccc1 (stereo not given) | inactive
COc1ccc(CCNC(=O)CCCn2c(=O)c3ccccc3n(Cc3ccc(F)cc3Cl)c2=O)cc1OC | inactive
O=C(CCCO)N/N=C/c1cc(Br)ccc1O | inactive
CC(=O)c1cc2c(cc1NC(=O)Cn1nc(-c3ccc(F)cc3)ccc1=O)OCO2 | 10 µM (active)
Cc1[nH]c(C)c(S(=O)(=O)N2CCC(C)CC2)c1C(=O)N1CCCC1 | inactive
COCCCNCCOCCOc1ccc(Cl)cc1Br | 11.6 µM (active)
CCN1CCN(C(=O)c2ccc(CN(c3ccc(C)c(C)c3)S(C)(=O)=O)cc2)CC1 | inactive
CN(Cc1ccccc1)Cc1ccccc1F | inactive

SMILES | Potency
CC[C@]12c3[nH]c4ccc(Cl)cc4c3CCN1C(=O)[C@@H](CC(=O)NCCCOC)C[C@@H]2C(=O)N1CCN(C(=O)c2ccco2)CC1 | inactive
Fc1ccc2[nH]c3c(N4CCN(Cc5ccc6c(c5)OCO6)CC4)ncnc3c2c1 | 8.91 µM (active)
O=C1NC(=O)C(CCc2ccccc2)(c2ccccc2)N1 (stereo not given) | inactive
CCc1ccc(NC(=O)C(=O)NNC(=O)c2cccs2)cc1 | inactive
Oc1ccc2ccccc2c1C=Nc1ccccc1 | inactive
CC(CC(=O)Nc1ccc(F)cc1F)S(=O)(=O)c1ccc2c(c1)NC(=O)CO2 (stereo not given) | inactive
COc1ccc(OC)c(NC(=O)C2CCCN2S(=O)(=O)c2cccc3nsnc23)c1 (stereo not given) | inactive
O=C1c2ccccc2C(=O)C1C(=O)C1CC1 | inactive
C#CCOCCOCCOCCNc1nc(N2CCN(C(=O)Cn3cc(CCO)nn3)CC2)nc(N2CCN(C(=O)Cn3cc(CCCN=C(N)N)nn3)CC2)n1 | inactive
Cn1c(COc2ccccc2C(C)(C)C)nc2ccccc21 | inactive
CCCC(C(=O)OCCN(CC)CC)(c1ccccc1)c1ccccc1 | 10 µM (active)
CN1CCN(c2ccc(NC(=O)c3cc(Cl)c4c(c3)OCCO4)cc2)CC1 | inactive
COc1ccc(CCNC(=O)CSc2nc3[nH]ncc3c(=O)n2-c2cccc(C(F)(F)F)c2)cc1OC | inactive
CCc1ccccc1NC(=O)NCCN1CCCCC1 | inactive
C/C(=N\NC(=O)Cc1ccc(Cl)cc1)c1ccccn1 | 3.26 µM (active)
O=C(O)c1ccc(Cn2c(=S)[nH]c3cc(Cl)ccc3c2=O)cc1 | inactive
CCCC(=O)Nc1ccccc1N1CCN(C(=O)c2ccccc2)CC1 | inactive
COc1cccc(C(=O)Nc2c3c(nn2-c2cccc(C)c2C)CS(=O)(=O)C3)c1OC | 18.3 µM (active)
CC1CCN(C(=O)C2CCN(S(=O)(=O)N3CCC4(CC3)OCCO4)CC2)CC1 | inactive
CCCCn1c(N)c(N(Cc2ccccc2OC)C(=O)COc2cc(C)ccc2Cl)c(=O)[nH]c1=O | inactive
Cc1ccc2nc(Nc3ccccc3O)nc(-c3ccccc3)c2c1 | inactive
COc1ccc(CNC(=O)C2CCN(C(=O)c3ccco3)CC2)cc1 | inactive

SMILES | Potency
CC(C)Cn1c(SCC(=O)Nc2ccc(Cl)cc2F)nc(O)cc1=O | inactive
COc1ccc(-c2csc(NC(=O)COC(=O)Cc3ccc(Cl)cc3Cl)n2)cc1 | inactive
COC(=O)C1=C(C)NC(=S)NC1c1ccc(OCC(=O)N2CC(C)OC(C)C2)c(OC)c1 (stereo not given) | inactive
Cc1ccc(S(=O)(=O)c2cc3c(=O)n4cccc(C)c4nc3n(CCc3ccccc3)c2=N)cc1C | inactive
COc1ccc2[nH]c(=O)c(CN(Cc3cccnc3)S(=O)(=O)c3ccccc3F)cc2c1 | 2.82 µM (active)
Cc1c(CN2CCC(CO)(CCOc3ccccc3)CC2)[nH]c2ccc(Cl)cc12 | 2.82 µM (active)
CN(Cc1ccccc1)C(=O)COC(=O)/C=C/c1ccc2c(c1)OCO2 | inactive
Cc1ccc(-c2nnc(-c3ccc(NC(=O)c4cccs4)cc3)o2)cc1 | 11.6 µM (active)
O=C(Nc1cccc(Cl)c1Cl)c1ccccc1NC(=O)C1CC=CCC1C(=O)O (stereo not given) | inactive
CCc1ccc(N(C(=O)c2csnn2)C(C(=O)NC2CCCCC2)c2cccnc2)cc1 (stereo not given) | inactive
COc1cccc(NC(=O)CN(C)C(=O)Cc2ccc(Cl)cc2Cl)c1 | inactive
COCCN(CCOC)C(=S)Nc1ccccc1Cl | inactive
CCNc1nc(NCC)nc(N/N=C/c2ccc(O)c(OC)c2)n1 | inactive
CC(C)NC(=O)c1ccc(Cl)cc1Cl | inactive
COc1ccc(-n2cc(CN(C)Cc3n[nH]c(=O)[nH]3)c(-c3cccc(F)c3)n2)cc1 | inactive
COc1cc(SC)ccc1C(=O)Nc1cc(C)ccn1 | 14.6 µM (active)
COc1cc(C)ccc1OCC(=O)OCC(=O)c1ccc[nH]1 | inactive
COC(=O)c1ccc(C(=O)NC2CC(C)(C)Cc3c2cnn3-c2ccc(F)cc2)nc1 (stereo not given) | inactive
C/C=C/c1ccc(OCC(=O)OCC(=O)Nc2c(C)nn(-c3ccccc3)c2C)c(OC)c1 | inactive
O=C(Cc1cccc2ccccc12)Nc1ccc2oc(-c3ccccc3)nc2c1 | inactive
CCOC(=O)C1=C(C)NC(=O)NC1c1ccccc1 (stereo not given) | inactive

Source: PubChem BioAssay AID540276 (National Center for Advancing Translational Sciences (NCATS), 2011)
